Assay results from ChEMBL document CHEMBL3988442, “University of Dundee, Small-Polar-MMV Screening Library” (2021).
For part of these data: Measured potencies and affinities stand elsewhere.

Assays:
Set-up in all cases: scale not given: direction of the effect not stated beside the values
[1] = target: Protein translocase subunit SecA (Escherichia coli (strain K12)) (UniProt P10408); assay: Assay to Identify E. coli SecA ATPase Inhibitors; type: functional; details: 30 µM
[2] = target: T1, Ubiquitin-activating enzyme e1, putative (Leishmania donovani (strain BPK282A1)) (UniProt E9BSI1); assay: Leishmania donovani Ubiquitin Activating Enzyme (LdE1); type: functional; details: 30 µM
T1 sequence (whole entry): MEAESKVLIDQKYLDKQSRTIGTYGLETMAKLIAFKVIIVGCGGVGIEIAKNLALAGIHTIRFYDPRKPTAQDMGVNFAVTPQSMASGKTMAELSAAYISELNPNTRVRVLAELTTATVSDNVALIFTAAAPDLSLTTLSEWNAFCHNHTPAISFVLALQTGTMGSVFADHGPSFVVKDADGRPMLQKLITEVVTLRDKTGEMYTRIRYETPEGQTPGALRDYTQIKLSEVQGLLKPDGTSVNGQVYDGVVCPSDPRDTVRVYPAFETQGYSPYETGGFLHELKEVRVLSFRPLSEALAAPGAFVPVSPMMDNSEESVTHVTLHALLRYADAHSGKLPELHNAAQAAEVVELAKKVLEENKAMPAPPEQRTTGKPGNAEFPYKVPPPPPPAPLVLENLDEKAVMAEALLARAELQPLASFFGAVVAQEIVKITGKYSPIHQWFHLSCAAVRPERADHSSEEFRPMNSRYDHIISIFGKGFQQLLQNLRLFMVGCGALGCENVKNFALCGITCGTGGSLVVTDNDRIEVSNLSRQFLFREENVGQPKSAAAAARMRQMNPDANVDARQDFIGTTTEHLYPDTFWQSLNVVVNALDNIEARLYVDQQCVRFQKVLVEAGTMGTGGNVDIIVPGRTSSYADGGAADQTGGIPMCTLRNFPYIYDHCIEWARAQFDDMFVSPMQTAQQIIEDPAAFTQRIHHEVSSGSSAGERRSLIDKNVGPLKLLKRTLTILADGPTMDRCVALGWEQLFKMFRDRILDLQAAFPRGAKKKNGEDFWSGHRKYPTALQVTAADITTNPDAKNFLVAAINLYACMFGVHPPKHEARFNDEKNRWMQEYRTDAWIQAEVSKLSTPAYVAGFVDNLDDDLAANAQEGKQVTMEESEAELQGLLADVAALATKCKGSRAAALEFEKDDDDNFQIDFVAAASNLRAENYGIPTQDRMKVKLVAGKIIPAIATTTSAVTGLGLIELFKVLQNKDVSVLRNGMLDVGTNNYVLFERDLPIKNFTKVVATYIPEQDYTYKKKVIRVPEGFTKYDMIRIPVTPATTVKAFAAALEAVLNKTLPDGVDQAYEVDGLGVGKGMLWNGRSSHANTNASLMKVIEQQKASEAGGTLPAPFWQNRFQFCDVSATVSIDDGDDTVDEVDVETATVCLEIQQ

[3] = target: T2, Aspartate--tRNA(Asp/Asn) ligase (Mycobacterium tuberculosis (strain ATCC 25618 / H37Rv)) (UniProt P9WFW3); assay: Assay for Asp RNA synthetase-1 from Mycobacterium tuberculosis; type: functional; details: 30 µM; note: in the data most compounds retested in dose-response had high values
T2 sequence (whole entry): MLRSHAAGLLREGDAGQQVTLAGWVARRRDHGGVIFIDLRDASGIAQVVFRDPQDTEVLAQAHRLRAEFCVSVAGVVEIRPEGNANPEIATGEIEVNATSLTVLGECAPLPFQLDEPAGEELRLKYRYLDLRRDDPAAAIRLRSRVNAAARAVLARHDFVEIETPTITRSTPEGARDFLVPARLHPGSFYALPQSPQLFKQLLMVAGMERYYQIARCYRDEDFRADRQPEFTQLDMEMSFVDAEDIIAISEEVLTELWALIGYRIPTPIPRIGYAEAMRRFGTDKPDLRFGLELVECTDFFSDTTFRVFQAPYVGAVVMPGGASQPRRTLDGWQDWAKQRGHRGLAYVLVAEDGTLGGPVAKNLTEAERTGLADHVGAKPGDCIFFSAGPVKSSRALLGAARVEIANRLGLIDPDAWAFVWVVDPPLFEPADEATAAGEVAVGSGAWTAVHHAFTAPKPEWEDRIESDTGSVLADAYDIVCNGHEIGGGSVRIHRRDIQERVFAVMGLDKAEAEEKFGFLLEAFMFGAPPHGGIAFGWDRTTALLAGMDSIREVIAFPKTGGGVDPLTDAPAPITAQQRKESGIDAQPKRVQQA

[4] = target: AMP-activated protein kinase, AMPK (Homo sapiens) (UniProt P54646+O43741+P54619+Q9UGJ0+Q9Y478+Q13131+Q9UGI9); assay: AMP-dependent Kinase enzyme assay. An in vitro enzyme assay that detects ADP turnover that is directly proportional to AMPK activity. This uses naive AMPK that is activated during the assay with MK-8722; type: functional; details: 30 µM
[5] = target: Sialic acid-binding Ig-like lectin 9 (Homo sapiens) (UniProt Q9Y336); assay: Hs-Siglec9 ALPHAscreen SOP 20170721; details: 10 µM
Trypanosoma cruzi = assay: Trypanosoma cruzi phosphomannomutase and mannose-1-phosphate guanylyltransferase assay; type: functional; details: 10 µM
[6] = target: T3, Arginase-2, mitochondrial (Homo sapiens) (UniProt P78540); assay: in vitro enzyme assay to detect the production of urea directly proportional to the activity of Arginase II; type: functional; details: 33.3 µM; note: in the data most compounds retested in dose-response had high values
T3 sequence (whole entry): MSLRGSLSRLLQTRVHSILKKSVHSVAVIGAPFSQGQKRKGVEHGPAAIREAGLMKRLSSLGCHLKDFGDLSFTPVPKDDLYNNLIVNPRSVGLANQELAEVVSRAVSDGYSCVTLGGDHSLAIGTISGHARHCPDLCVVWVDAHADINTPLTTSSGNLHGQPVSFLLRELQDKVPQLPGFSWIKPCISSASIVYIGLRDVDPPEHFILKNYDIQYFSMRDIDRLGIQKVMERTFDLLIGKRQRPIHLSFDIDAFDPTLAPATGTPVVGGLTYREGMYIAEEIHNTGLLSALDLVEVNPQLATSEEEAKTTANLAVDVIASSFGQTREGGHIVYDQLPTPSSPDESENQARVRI

[7] = target: T4, Proteasome subunit beta (Trypanosoma cruzi) (UniProt O96673); assay: Trypanosoma cruzi proteasome chymotrypsin-like activity (TcProtChymo) assay.; note: in the data most compounds retested in dose-response had high values; type: functional; details: 9.37 µM
T4 sequence (whole entry): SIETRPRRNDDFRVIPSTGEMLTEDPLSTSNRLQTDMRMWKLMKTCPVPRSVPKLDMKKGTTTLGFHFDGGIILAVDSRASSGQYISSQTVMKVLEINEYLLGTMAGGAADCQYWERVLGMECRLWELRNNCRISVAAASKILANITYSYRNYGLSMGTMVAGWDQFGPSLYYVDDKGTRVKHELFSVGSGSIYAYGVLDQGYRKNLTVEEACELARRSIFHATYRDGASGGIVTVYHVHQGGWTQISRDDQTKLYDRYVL

Homo sapiens = species: Homo sapiens; assay: To identify inhibition of the IFN signalling (Jak-Stat) pathway via expression of an eGFP reporter gene under the control of an IFN-stimulated response element (ISRE) containing MxA promoter.; type: functional; details: 30 µM
[8] = target: Shiga toxin 2 (Escherichia coli O157:H7) (UniProt P09385+P09386); assay: E. coli 0.157:H7 Shiga Toxin SOP - stx2 screening assay; type: functional; details: 30 µM
[9] = target: T5, Tyrosyl-tRNA synthetase, putative (Trypanosoma cruzi (strain CL Brener)) (UniProt Q4DSP6); assay: Trypanosoma cruzi tyrosyl tRNA synthetase (TcYRS) _High Tyrosine SOP; type: functional; details: 30 µM; note: in the data most compounds retested in dose-response had high values
T5 sequence (whole entry): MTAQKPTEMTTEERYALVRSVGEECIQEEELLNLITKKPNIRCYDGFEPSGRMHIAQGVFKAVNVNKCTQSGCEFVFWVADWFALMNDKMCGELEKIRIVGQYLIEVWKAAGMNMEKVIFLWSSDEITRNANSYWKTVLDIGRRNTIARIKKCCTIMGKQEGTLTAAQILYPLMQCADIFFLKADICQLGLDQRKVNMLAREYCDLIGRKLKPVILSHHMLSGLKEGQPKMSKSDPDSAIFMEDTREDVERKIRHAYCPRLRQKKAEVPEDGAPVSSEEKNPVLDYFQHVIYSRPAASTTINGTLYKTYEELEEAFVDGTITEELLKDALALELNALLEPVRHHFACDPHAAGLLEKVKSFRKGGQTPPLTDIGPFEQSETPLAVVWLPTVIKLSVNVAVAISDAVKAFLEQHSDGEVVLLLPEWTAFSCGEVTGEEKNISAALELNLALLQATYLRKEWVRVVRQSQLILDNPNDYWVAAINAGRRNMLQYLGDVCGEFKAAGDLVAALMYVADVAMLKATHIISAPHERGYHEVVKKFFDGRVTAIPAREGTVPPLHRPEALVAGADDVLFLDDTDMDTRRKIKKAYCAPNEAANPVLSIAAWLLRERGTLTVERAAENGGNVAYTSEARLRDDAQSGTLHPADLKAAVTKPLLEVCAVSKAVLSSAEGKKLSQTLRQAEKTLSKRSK

[10] = target: T5, Tyrosyl-tRNA synthetase, putative (Trypanosoma cruzi (strain CL Brener)); assay: Trypanosoma cruzi tyrosyl tRNA synthetase (TcYRS) SOP; type: functional; details: 30 µM
[11] = target: Chromo domain-containing protein 1 (Saccharomyces cerevisiae (strain ATCC 204508 / S288c) (Baker's yeast)) (UniProt P32657); assay: ScCHD-1 Enzyme Inhibition Assay; type: functional; details: 30 µM; note: in the data most compounds retested in dose-response had high values
Chromo domain-containing protein 1 (Saccharomyces cerevisiae (strain ATCC 204508 / S288c) (Baker's yeast)), sequence (P32657 whole entry, the tested form may be a part): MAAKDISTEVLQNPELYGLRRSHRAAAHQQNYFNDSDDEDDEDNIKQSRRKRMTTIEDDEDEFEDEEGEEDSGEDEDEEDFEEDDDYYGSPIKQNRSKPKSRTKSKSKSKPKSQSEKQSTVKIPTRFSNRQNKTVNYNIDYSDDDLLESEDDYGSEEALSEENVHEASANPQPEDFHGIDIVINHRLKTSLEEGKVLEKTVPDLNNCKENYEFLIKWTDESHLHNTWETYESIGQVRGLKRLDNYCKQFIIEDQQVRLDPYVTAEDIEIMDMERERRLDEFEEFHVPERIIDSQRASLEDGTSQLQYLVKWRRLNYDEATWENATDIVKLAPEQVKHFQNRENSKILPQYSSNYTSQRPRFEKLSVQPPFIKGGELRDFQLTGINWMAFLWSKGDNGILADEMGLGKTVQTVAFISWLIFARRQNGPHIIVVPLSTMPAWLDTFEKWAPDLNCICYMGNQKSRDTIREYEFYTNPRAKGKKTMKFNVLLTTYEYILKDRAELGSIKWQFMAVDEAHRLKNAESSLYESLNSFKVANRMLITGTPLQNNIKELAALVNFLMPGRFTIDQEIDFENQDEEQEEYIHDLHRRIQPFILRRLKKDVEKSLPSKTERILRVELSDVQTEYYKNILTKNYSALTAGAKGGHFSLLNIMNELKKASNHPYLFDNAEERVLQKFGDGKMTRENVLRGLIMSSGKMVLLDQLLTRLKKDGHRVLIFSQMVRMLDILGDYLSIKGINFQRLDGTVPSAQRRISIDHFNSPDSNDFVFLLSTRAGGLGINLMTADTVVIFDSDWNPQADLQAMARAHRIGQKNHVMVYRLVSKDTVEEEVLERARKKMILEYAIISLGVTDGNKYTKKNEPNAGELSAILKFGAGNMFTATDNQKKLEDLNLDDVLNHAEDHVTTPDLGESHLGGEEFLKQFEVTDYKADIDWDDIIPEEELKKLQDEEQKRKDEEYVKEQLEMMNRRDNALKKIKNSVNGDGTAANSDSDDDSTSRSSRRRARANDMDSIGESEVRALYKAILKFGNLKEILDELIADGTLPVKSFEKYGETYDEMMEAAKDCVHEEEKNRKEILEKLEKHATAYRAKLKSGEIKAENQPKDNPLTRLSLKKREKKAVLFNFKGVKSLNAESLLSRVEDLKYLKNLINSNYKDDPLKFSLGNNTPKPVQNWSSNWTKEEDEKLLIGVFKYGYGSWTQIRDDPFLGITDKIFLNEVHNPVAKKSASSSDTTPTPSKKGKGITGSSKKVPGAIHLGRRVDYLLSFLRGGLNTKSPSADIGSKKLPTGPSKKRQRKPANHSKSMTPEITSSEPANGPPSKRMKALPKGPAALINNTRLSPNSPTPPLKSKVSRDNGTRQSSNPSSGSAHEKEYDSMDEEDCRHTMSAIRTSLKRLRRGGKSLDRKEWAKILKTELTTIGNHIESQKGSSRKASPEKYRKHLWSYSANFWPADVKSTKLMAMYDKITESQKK

Protein translocase subunit SecA (Escherichia coli (strain K12)), sequence (P10408 whole entry): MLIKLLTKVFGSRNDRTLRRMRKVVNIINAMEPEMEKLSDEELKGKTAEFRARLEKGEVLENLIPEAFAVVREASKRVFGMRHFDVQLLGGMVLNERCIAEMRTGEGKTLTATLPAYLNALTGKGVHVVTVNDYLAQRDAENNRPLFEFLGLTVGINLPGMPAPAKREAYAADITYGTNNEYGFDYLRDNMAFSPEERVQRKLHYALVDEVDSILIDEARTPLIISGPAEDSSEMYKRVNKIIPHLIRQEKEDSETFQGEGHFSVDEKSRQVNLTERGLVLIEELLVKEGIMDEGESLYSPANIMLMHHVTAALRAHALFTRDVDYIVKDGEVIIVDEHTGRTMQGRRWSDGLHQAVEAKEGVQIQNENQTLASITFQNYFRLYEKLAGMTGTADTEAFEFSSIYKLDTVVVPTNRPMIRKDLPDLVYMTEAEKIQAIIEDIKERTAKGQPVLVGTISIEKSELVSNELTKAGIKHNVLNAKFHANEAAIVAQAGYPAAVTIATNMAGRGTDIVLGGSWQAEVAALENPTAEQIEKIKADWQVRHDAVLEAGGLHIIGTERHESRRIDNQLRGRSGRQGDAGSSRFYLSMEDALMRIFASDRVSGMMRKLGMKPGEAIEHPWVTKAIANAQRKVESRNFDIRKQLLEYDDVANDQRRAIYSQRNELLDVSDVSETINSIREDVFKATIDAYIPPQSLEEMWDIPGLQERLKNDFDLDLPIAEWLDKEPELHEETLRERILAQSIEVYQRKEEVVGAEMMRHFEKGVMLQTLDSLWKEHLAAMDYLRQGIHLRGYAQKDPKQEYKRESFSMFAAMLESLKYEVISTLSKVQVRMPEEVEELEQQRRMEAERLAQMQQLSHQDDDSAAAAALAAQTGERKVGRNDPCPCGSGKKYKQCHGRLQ
Sialic acid-binding Ig-like lectin 9 (Homo sapiens), sequence (Q9Y336 whole entry): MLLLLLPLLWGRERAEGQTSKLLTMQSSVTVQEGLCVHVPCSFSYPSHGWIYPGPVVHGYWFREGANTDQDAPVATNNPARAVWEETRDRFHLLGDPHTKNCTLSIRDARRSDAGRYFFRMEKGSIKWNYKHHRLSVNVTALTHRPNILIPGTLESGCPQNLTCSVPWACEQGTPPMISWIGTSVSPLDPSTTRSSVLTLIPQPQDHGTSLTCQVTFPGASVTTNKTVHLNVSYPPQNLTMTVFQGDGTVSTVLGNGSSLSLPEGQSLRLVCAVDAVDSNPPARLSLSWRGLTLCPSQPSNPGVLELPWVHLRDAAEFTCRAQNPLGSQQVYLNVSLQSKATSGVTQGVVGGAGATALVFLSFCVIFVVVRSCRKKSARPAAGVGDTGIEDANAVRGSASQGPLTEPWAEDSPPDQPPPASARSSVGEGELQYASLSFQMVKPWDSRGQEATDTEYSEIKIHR

Structure (SMILES)	Percent Effect [1] [%]	Percent Effect [2] [%]	Percent Effect [3] [%]	Percent Effect [4] [%]	Percent Effect [5] [%]	Percent Effect (Trypanosoma cruzi) [%]	Percent Effect [6] [%]	Percent Effect [7] [%]	Percent Effect (Homo sapiens) [%]	Percent Effect [8] [%]	Percent Effect [9] [%]	Percent Effect [10] [%]	Percent Effect [11] [%]
c1cnc(NC[C@@H]2CCC[C@@H]3CN(Cc4cccnc4)C[C@@H]32)nc1	0.229	10.8	-0.324	-2.93	-7.32	1.56	25.4	15.5	10.2	-34.3	13.9	18.3	-3
CC(C)N1CCOCC2(CN(Cc3ccccn3)CCO2)C1 (configuration not stated)	-1.27	10.4	5.23	2.61	-0.373	-2.86	5.81	3.65	5.84	-12.2	6.35	3.85	-3.65
c1cc(COC[C@@H]2CCC[C@@]23CNCCO3)ccn1	-6.97	8.11	4.08	91.3	-11.6	-6.94	-3.5	10.7	2.47	-12.9	-3.24	0	-2.52
NCC1(c2cccc(C(F)(F)F)c2)CCOCC1	-1.6	5.41	0.69	-16.1	-3.19	-0.781	25	15.6	7.66	-1.62	7.92	18.3	107
O=C(NC[C@]12COC[C@H]1CN(Cc1cccnc1)C2)c1ccno1	0.292	13.3	0.956	8.36	-8.01	-4.13	-0.233	2.73	-4.47	-10.4	9.57	19.2	-7.79
COc1cc(CNC(C)Cn2cccn2)cc(OC)c1OC (configuration not stated)	0.206	18.2	-3.28	0.589	-6.87	-7.3	4.98	2.87	29.8	-15.9	7.77	14.6	-9.78
CCN1CCC2(CC1)CC(Nc1ncccn1)CO2 (configuration not stated)	-4.33	2.7	-1.65	-2.57	1.3	4.49	35.8	6.34	8.12	11.5	6.93	13.4	-1.38
c1cncc(N2CCCC3(CN(Cc4cccs4)CCO3)C2)c1 (configuration not stated)	-4.82	8.11	1.48	-14.4	-11.3	-4.2	-1.59	8.12	29.1	1.28	-1.08	5.13	-3.66
CO[C@H]1CCN(Cc2ccccn2)[C@@H]2CN(Cc3ccco3)C[C@H]12	-4.75	9.33	-1.34	0.435	4.87	-3.34	2.64	17.7	-12.9	-18.4	9.52	15.4	-1.8
